# ± gives the standard deviation of the averaged measurements. Whole data set: some 33,000 sequences, median “E-score (rank enrichment, -0.5 to 0.5)” near -0.0075, cut for the highest 2% near 0.23. For the sample, the highest values were picked, then their nearest neighbours and some sequences at random.
# Tested on: WT Max(13-93) synthetic (M65Nle)
# Assay: PBM 8-mer E-score (E-score (rank enrichment, -0.5 to 0.5)); higher = stronger preferential binding
# Method: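 Protein binding microarray (universal PBM chip covering all 10-mers in fixed probe flanks) with chemically synthesized human Max(13-93) bHLH-LZ analogs (not full-length Max) bearing noncanonical residues (hArg, Tha, Aib, Nle at 65) and aromatic Cys staples. Read-out per 8-mer (and its reverse complement): E-score (rank-based enrichment, -0.5 to 0.5) and Z-score of median probe intensity.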
row,Sequence,PBM 8-mer E-score
1,CATTAGAA,0.0359 ± 0.086
2,ACGGCCAT,-0.0405 ± 0.11
3,CCGTGGGA,-0.15 ± 0.023
4,CCATTGGG,-0.154 ± 0.1
5,ACATACAC,0.139 ± 0.048
6,CATGGAAC,0.0484 ± 0.039
7,CAAGATAA,0.256 ± 0.014
8,GGATGACA,-0.00576 ± 0.064
9,AAGCTCCC,-0.171 ± 0.036
10,ATATTTTA,0.271 ± 0.033
11,GAGAGGTA,-0.0899 ± 0.13
12,ATGTGTTG,0.247 ± 0.035
13,CGTACCAG,-0.0661 ± 0.0056
14,CCGTGTGC,-0.0611 ± 0.063
15,CTAGTGGC,-0.019 ± 0.044
16,CAACCACA,-0.0966 ± 0.041
17,ACGTGGTG,0.392 ± 0.024
18,GACGAGTA,0.0201 ± 0.095
19,AGCTAATG,-0.0403 ± 0.0067
20,CCGGCAAC,-0.301 ± 0.024
21,TCGGGAGA,-0.0551 ± 0.06
22,ATTTAAAC,0.263 ± 0.046

row,Sequence,PBM 8-mer E-score
1,TAAGATAA,0.018 ± 0.049
2,TAGAAATA,0.251 ± 0.07
3,ATATATGC,0.0949 ± 0.049
4,AGGGCCGA,0.0332 ± 0.068
5,AGGCCTGG,-0.294 ± 0.061
6,AACACATA,0.263 ± 0.084
7,AAAGTATA,0.282 ± 0.045
8,CATGCTAC,0.0659 ± 0.14
9,AACGTGCC,0.0848 ± 0.0026
10,CGATGTGA,-0.114 ± 0.17
11,ATGTATGC,0.166 ± 0.0091
12,GGCGTTTA,0.0435 ± 0.017
13,AACCATGG,0.0463 ± 0.13
14,AGTTAACA,0.0439 ± 0.0024
15,AAAGTATT,0.118 ± 0.043
16,CTGCCGGA,-0.102 ± 0.082
17,TGACCCAA,0.106 ± 0.036
18,AGACTTAC,0.0412 ± 0.036
19,TACATCTA,0.0666 ± 0.053
20,GGACATTA,0.0724 ± 0.14
21,CCGTCTGC,-0.0961 ± 0.0095
22,ACAAATGA,0.104 ± 0.068

row,Sequence,PBM 8-mer E-score
1,AAATGGGC,-0.1 ± 0.011
2,CCGTAGCC,-0.216 ± 0.071
3,GCTAAAAC,-0.101 ± 0.028
4,GCACGGAA,-0.00447 ± 0.026
5,GATCATAA,0.156 ± 0.094
6,CGTGGTAA,0.246 ± 0.1
7,TTAAATAA,0.12 ± 0.035
8,AACATGCC,0.093 ± 0.12
9,AGATGCAA,0.152 ± 0.13
10,GGTCCCAC,-0.0853 ± 0.11
11,CACATGGC,0.343 ± 0.039
12,AGACAACT,0.0555 ± 0.044
13,AGTATAAC,0.0201 ± 0.0067
14,ATGACAAG,0.119 ± 0.12
15,GAATAAAA,0.184 ± 0.097
16,GACGCGGC,-0.164 ± 0.043
17,CCGTGATC,-0.0695 ± 0.058
18,AATGTGCG,0.115 ± 0.0056
19,ACGCGTAT,0.108 ± 0.0066
20,GGGGACAA,-0.00341 ± 0.1
21,AATGCATA,0.206 ± 0.12
22,AAGCTCTG,-0.144 ± 0.028

row,Sequence,PBM 8-mer E-score
1,TGGGACAA,0.233 ± 0.12
2,AGATACAT,0.245 ± 0.022
3,ACTGGTTG,-0.086 ± 0.065
4,GTCAGCTA,-0.148 ± 0.085
5,CCTCGCGA,-0.00258 ± 0.05
6,ATTACTAC,0.264 ± 0.03
7,ACCCAGCT,-0.00912 ± 0.022
8,GACGAACA,0.0177 ± 0.055
9,CACGCGCG,0.224 ± 0.034
10,CACGCGTC,0.266 ± 0.016
11,CGCTAGTA,-0.0479 ± 0.0027
12,AAGGTGCT,0.0391 ± 0.026
13,TAGGTAAA,-0.0909 ± 0.038
14,CGTTTTGA,-0.0368 ± 0.12
15,ATGACAAA,0.261 ± 0.11
16,ATACAAAA,0.265 ± 0.02
17,AGATGTTG,-0.133 ± 0.11
18,CGTGATTC,0.117 ± 0.036
19,GACATAAC,0.17 ± 0.0081
20,ACCCAGAG,-0.0559 ± 0.026
21,CTATAACC,0.0479 ± 0.05
22,GAGCATGC,0.249 ± 0.018

row,Sequence,PBM 8-mer E-score
1,TTATAAAA,0.215 ± 0.03
2,AAAGATAA,0.234 ± 0.029
3,TCGCTGAA,-0.0377 ± 0.086
4,CCGCGTGC,0.268 ± 0.051
5,CGCTTCCC,-0.0261 ± 0.049
6,CTGCGAAC,-0.0246 ± 0.099
7,CACATGGG,0.276 ± 0.0049
8,ACATGTAT,0.341 ± 0.019
9,CGGCAACA,-0.15 ± 0.01
10,CACGTGGC,0.4858 ± 0.0018
11,AGATGGAC,-0.09113 ± 0.00061
12,AGTCAGTA,0.0494 ± 0.052
13,ACAGGTTA,0.0367 ± 0.075
14,GTATTAGA,0.223 ± 0.014
15,AAACGTGA,0.146 ± 0.13
16,ACGCGCGT,0.246 ± 0.012
17,TCCCGGGA,-0.251 ± 0.0053
18,CGATATAG,-0.0681 ± 0.07
19,ACGTGCAT,0.378 ± 0.013
20,ATGTAAAT,0.224 ± 0.021
21,AATTATCG,0.132 ± 0.064
22,TATGAATA,0.151 ± 0.12
